What all share (assay): protein-binding microarray (PBM); PBM: ~300 nM protein, 6 mM HEPES pH 7.8, 80 mM KCl, 0.5 mM EDTA, 0.5 mM EGTA, 6% glycerol, 35 ng/ul poly-dIdC, 1% milk, 1 h, room temperature; Ap Aiptasia and Nv Nematostella (sea anemones) / Co Capsaspora / Aq Amphimedon (sponge) / Dm Drosophila / Hu human; RHD is the Rel homology domain; high values mean tight binding
Settings in all cases: dsDNA, one strand shown

The target in test [1] is T1, GST-Ap-NF-kB RHD (Exaiptasia pallida (Aiptasia), UniProt A0A913YAJ5 2-422).
T1 sequence: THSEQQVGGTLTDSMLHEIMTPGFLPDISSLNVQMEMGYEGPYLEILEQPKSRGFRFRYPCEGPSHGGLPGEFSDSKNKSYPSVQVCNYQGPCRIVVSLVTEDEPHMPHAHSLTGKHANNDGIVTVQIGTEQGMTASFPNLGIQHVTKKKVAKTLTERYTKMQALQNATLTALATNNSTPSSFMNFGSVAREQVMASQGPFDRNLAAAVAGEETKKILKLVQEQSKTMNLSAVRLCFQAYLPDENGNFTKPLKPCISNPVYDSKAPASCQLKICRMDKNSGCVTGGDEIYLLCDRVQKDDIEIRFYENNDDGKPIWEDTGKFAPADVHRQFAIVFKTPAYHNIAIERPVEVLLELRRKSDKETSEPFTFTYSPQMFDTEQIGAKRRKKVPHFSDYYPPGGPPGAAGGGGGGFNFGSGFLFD

Test [2] deals with T2, GST-Nv-NF-kB (Cys allele) (Nematostella vectensis, UniProt E5G601 2-411).
T2 sequence: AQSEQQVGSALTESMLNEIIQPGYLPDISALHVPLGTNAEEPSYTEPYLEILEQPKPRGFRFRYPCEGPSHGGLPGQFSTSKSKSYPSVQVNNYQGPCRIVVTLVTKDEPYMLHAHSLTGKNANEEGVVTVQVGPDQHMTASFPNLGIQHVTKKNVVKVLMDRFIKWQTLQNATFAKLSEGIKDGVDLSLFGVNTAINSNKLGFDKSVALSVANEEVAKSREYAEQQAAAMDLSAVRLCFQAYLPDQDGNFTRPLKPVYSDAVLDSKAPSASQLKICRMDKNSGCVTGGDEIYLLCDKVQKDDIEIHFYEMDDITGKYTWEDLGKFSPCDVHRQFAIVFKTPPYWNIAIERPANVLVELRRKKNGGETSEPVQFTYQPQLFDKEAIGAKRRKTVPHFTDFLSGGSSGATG

Test [3] has as its target T3, GST-Co-NF-kB (Capsaspora owczarzaki, UniProt F1ARL5 200-546).
T3 sequence: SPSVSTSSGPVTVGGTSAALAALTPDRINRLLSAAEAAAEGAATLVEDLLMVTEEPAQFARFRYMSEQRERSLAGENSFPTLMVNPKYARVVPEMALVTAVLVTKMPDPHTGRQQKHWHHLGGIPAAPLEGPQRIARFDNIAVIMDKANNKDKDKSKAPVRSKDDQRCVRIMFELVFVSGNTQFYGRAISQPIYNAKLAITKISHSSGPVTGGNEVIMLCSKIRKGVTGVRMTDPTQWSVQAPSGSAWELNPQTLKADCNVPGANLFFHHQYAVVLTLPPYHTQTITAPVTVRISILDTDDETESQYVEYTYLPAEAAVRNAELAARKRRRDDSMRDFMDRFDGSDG

In test [4] the target is T4, GST-Dm-Relish (Drosophila melanogaster, UniProt Q94527 99-473).
T4 sequence: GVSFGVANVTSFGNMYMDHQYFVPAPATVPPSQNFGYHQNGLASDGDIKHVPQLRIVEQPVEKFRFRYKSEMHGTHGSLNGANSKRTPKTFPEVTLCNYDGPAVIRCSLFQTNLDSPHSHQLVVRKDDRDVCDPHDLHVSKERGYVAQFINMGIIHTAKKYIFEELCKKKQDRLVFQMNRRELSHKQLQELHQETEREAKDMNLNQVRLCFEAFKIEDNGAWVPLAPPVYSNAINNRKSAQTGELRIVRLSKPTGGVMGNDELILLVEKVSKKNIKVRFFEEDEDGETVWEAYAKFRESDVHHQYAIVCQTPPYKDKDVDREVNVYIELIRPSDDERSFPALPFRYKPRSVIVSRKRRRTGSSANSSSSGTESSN

The target of test [5] is T5, GST-Aq-NF-kB (Amphimedon queenslandica, UniProt A9Y5G7 2-389).
T5 sequence: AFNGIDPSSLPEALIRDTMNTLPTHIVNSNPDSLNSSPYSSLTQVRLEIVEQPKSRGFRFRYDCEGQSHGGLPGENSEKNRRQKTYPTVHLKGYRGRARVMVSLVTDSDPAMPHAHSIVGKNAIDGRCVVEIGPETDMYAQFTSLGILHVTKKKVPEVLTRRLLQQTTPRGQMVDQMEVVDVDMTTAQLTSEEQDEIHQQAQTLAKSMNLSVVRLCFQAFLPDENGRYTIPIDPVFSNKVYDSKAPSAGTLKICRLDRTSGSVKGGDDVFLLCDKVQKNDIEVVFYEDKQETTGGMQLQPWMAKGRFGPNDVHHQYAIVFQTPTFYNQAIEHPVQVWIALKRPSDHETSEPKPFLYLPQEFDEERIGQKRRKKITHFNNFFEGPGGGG

Test [6] has as its target GST-Hu-p50 (Homo sapiens, UniProt P19838 7-356).

The source of these data is paper PMC5700166.

Sequence of GST-Hu-p50 (P19838 7-356): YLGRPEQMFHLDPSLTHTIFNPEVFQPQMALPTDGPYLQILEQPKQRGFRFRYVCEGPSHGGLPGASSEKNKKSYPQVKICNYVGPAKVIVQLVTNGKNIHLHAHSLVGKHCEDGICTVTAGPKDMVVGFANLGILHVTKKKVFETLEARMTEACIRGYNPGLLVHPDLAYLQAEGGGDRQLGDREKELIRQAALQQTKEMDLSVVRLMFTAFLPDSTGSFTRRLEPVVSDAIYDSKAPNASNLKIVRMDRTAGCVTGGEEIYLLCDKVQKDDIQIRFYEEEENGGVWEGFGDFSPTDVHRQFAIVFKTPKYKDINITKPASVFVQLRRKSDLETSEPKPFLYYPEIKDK

In the case of “CCGATTAACATCAGAGTATCCCCTGATGTTAATCGGGTCTTGATTCGCTTGACGCTGCTG”, the binding signal was found to be 5.9 z-score in test [1]; 4.9 z-score in test [2]; 4.05 z-score in test [3]; 3.14 z-score in test [4]; 3.98 z-score in test [5]; 4.2 z-score in test [6].

Regarding “CCGATTAACATCAGGAACCCCCCTGATGTTAATCGGGTCTTGATTCGCTTGACGCTGCTG”, the binding signal in test [1] came to 8.98 z-score; in test [2] it was 6.2 z-score; in test [3], 3.38 z-score; in test [4], 9.74 z-score; in test [5] it was 7.32 z-score; in test [6], 5.86 z-score.

For “CCGATTAACATCAGGGGGTATTATGATGTTAATCGGGTCTTGATTCGCTTGACGCTGCTG”, the binding signal in test [1] amounted to 7.58 z-score; in test [2] it was 5.39 z-score; in test [3], 4.88 z-score; in test [4], 4.91 z-score; in test [5], 5.8 z-score; in test [6], 5.39 z-score.

On to “CCGATTAACATCAGAAATGCCCCTGATGTTAATCGGGTCTTGATTCGCTTGACGCTGCTG”, for which the binding signal in test [1] is 4.03 z-score; in test [2], 5.61 z-score; in test [3], 1.98 z-score; in test [4] it was 4.09 z-score; in test [5] it was 5.32 z-score; in test [6] it was 5.55 z-score.

On to “CCGATTAACATCAGGGGCTTACCTGATGTTAATCGGGTCTTGATTCGCTTGACGCTGCTG”, for which the binding signal stood at 4.59 z-score in test [1]; 6.21 z-score in test [2]; 1.88 z-score in test [3]; 5.58 z-score in test [4]; 7.25 z-score in test [5]; 4.8 z-score in test [6].

In the case of “CCGATTAACATCAAACCACCCCCTGATGTTAATCGGGTCTTGATTCGCTTGACGCTGCTG”, the binding signal in test [1] is 3.91 z-score; in test [2] it was 3.14 z-score; in test [3], 3.81 z-score; in test [4], 2.92 z-score; in test [5], 3.77 z-score; in test [6], 4.3 z-score.

On to “CCGATTAACATCAAACAGTCCCCTGATGTTAATCGGGTCTTGATTCGCTTGACGCTGCTG”, for which the binding signal came out at 5.58 z-score in test [1]; 5.6 z-score in test [2]; 2.54 z-score in test [3]; 3.49 z-score in test [4]; 5.66 z-score in test [5]; 4.54 z-score in test [6].

Take “CCGATTAACATCAAAAAACCCCGTGATGTTAATCGGGTCTTGATTCGCTTGACGCTGCTG”: the binding signal turned out to be 7.4 z-score in test [1]; 7.45 z-score in test [2]; 3.92 z-score in test [3]; 8.97 z-score in test [4]; 7.03 z-score in test [5]; 6.45 z-score in test [6].

With “CCGATTAACATCAGAACCCCCCCTGATGTTAATCGGGTCTTGATTCGCTTGACGCTGCTG”, the binding signal in test [1] amounted to 7.14 z-score; in test [2] it was 4.85 z-score; in test [3] it was 4.1 z-score; in test [4] it was 7.49 z-score; in test [5], 5.36 z-score; in test [6], 5.28 z-score.

On to “CCGATTAACATCAAAATCACCCCTGATGTTAATCGGGTCTTGATTCGCTTGACGCTGCTG”, for which the binding signal in test [1] amounted to 4.66 z-score; in test [2], 2.97 z-score; in test [3] it was 5.02 z-score; in test [4], 5.22 z-score; in test [5] it was 3.41 z-score; in test [6], 4.39 z-score.

Take “CCGATTAACATCAGGGGGGAACATGATGTTAATCGGGTCTTGATTCGCTTGACGCTGCTG”: the binding signal in test [1] amounted to 6.4 z-score; in test [2] it was 4.35 z-score; in test [3] it was 9.73 z-score; in test [4], 4.25 z-score; in test [5] it was 5.22 z-score; in test [6], 5.4 z-score.
